Data on 15 compounds can be found in PubChem BioAssay (NCI).

Holding throughout (assay): NCI-60 one-dose screen, 48 h (100 = growth as untreated, 0 = no growth, -100 = all killed)
What all share (conditions): 10 µM unless noted

In experiment [1] the test system is T-47D breast.
The subject of experiment [2] is BT-549 breast.
Experiment [3] relates to MDA-MB-435 melanoma.
The test system of experiment [4] is SW-620 colon.
The test system of experiment [5] is MCF7 breast.
Experiment [6] deals with HCT-116 colon.
In experiment [7] the test system is HCC-2998 colon.
The test system of experiment [8] is KM12 colon.

The structures appear in SMILES notation. About 83,000 compounds went through this panel and 20% of them were active in at least one assay; those are over-represented in the sample as a whole.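 Note: values are percent growth. 100 is the growth of untreated cells, values between 100 and 0 indicate rising inhibition; between -100 and 0 indicates cell death.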 Values without a mark were called inactive. The source made the active and inactive calls. The calls were made as follows: active = growth percent below 10; inactive = the rest.

For the compound `C=C(C)[C@@H]1CCC[C@]2(C(=O)N3CCN(C)CC3)CC[C@]3(C)[C@@H](CC[C@@H]4[C@@]5(C)CC/C(=N\NC(=O)c6ccncc6)C(C)(C)[C@@H]5CC[C@]43C)[C@@H]12`, the growth in experiment [1] is 87.7%; in experiment [2], 105%; in experiment [3] it was 81.8%; in experiment [4], 81.2%; in experiment [5], 50.7%; in experiment [6], 97.8%. Besides, the growth in experiment [7] is 105%; in experiment [8], 85.4%.

As for `Cc1ccc2nc(-c3ccc(C(=O)NNC(=S)Nc4ccccc4)cc3)[nH]c2c1`, the growth in experiment [1] was 86.3%; in experiment [2], 90.6%; in experiment [3] it was 97.8%; in experiment [4] it was 108%; in experiment [5], 79.5%; in experiment [6], 84.6%. The growth in experiment [7] is 103%; in experiment [8], 94.8%.

As to `Nc1nc(N)c2c(n1)NC(c1ccc(Cl)cc1)C1CCc3ccccc3C1=N2` (stereo not given), the growth in experiment [1] was 52.6%; in experiment [2], 83.2%; in experiment [3] it was 44.2%; in experiment [4] it was 63.8%; in experiment [5] it was 24.8%; in experiment [6], 31.8%. Further, the growth in experiment [7] was 75.6%; in experiment [8], 55.4%.

On to `O=C(Nc1ncc(Cc2ccccc2)s1)c1ccc2c(c1)OCCCO2`, for which the growth in experiment [1] was 18.1%; in experiment [2], 48.8%; in experiment [3], -34.2% (active); in experiment [4] it was 38.1%; in experiment [5] it was 16.1%; in experiment [6], 23%. The figures for the growth in experiment [7] and in experiment [8] were 22% and 16.4%, respectively.

Take `O=C(Nc1ncccc1OCc1ccccc1)NC1CCCCCC1`: the growth in experiment [1] is 71%; in experiment [2], 78.2%; in experiment [3], 89%; in experiment [4] it was 94.9%; in experiment [5], 79.9%; in experiment [6], 58.2%. Also, the figures for the growth in experiment [7] and in experiment [8] were 105% and 88.8%, respectively.

As to `O=C(Cn1nnc2ccccc21)N/N=C/c1c[nH]c2ccccc12`, the growth in experiment [1] was 37.1%; in experiment [2], 52.4%; in experiment [3], -15.9% (active); in experiment [4], 25.3%; in experiment [5], 22%; in experiment [6] it was 26.9%. In addition, the results for the growth in experiment [7] and in experiment [8] were 78.8% and 22.6%, respectively.

As for `CN1CCN(Cc2ccc(NC(=O)c3cncc(C#Cc4cnc(N)c5ccc(F)cc45)c3)cc2C(F)(F)F)CC1`, the growth in experiment [1] is 43.5%; in experiment [2] it was 42%; in experiment [3] it was 19.3%; in experiment [4], -64.4% (active); in experiment [5], 13.2%; in experiment [6], -90.9% (active). Further, the growth was 34.8% in experiment [7] and 7.82% (active) in experiment [8].

For the compound `CCN1C(=O)N(CC)C2C1NN=c1s/c(=C\c3cnc(C)n3C)c(=O)n12` (stereo not given), the growth was 24.9% in experiment [1]; 50.1% in experiment [2]; -69.1% (active) in experiment [3]; 9.38% (active) in experiment [4]; 14.5% in experiment [5]; 23.2% in experiment [6]. In addition, the growth in experiment [7] is 45.6%; in experiment [8], 16.1%.

For the compound `C=C1C(=O)O[C@H]2[C@H]1CC/C(COC(=O)/C=C/C(=O)OC/C1=C/CC[C@@]3(C)O[C@H]3[C@H]3OC(=O)C(=C)[C@@H]3CC1)=C\CC[C@@]1(C)O[C@@H]21`, the growth is 32.9% in experiment [1]; 93.9% in experiment [2]; 80.4% in experiment [3]; 6.25% (active) in experiment [4]; 22.2% in experiment [5]; 2.7% (active) in experiment [6]. For the same compound, the growth in experiment [7] is 106%; in experiment [8], 90%.

Take `COc1cccc(-c2cc(-c3cccc(Cl)c3)c(C#N)c(=O)[nH]2)c1`: the growth in experiment [1] is 80.1%; in experiment [2], 53.5%; in experiment [3], 4.96% (active); in experiment [4], 49.3%; in experiment [5], 55.5%; in experiment [6], 73.9%. Moreover, the growth in experiment [7] is 98.7%; in experiment [8], 57.5%.

Consider `NNCCc1ccc(NC(=O)CCCc2ccc(C(=O)Nc3ccccc3N)cc2)cc1`, for which the growth is 28.7% in experiment [1]; 71% in experiment [2]; 71.1% in experiment [3]; 57.5% in experiment [4]; 57.8% in experiment [5]; 41.6% in experiment [6]. The figures for the growth in experiment [7] and in experiment [8] were 92.4% and 81.5%, respectively.

Turning to `CCCCC#Cc1c(I)n(C)c(=O)[nH]c1=O`, the growth in experiment [1] is -2.85% (active); in experiment [2], -57.1% (active); in experiment [3], -36.8% (active); in experiment [4], -93.2% (active); in experiment [5], 52.3%; in experiment [6], -41.1% (active). For the same compound, the growth is -25.6% (active) in experiment [7] and 108% in experiment [8].

Turning to `C#CCO[C@H]1CC(CC#C)(CC#C)C(=O)[C@@H]2[C@H]1[C@H]1C[C@@H]3[C@@]4(C)CCC[C@@](C)(C(=O)OC)[C@@H]4CC[C@@]23C=C1C(C)C`, the growth in experiment [1] was 84%; in experiment [2] it was 101%; in experiment [3] it was 100%; in experiment [4], 95.9%; in experiment [5] it was 96.1%; in experiment [6], 96.1%. In addition, the growth in experiment [7] is 103%; in experiment [8], 63.1%.

For `CCN1CCN(CC(=O)Nc2nc3ccc(NCc4ccc(F)cc4)cc3s2)CC1`, the growth in experiment [1] was 86.8%; in experiment [2], 97.9%; in experiment [3] it was 93.4%; in experiment [4] it was 92.3%; in experiment [5] it was 92.1%; in experiment [6] it was 70.9%. In addition, the growth was 110% in experiment [7] and 94.5% in experiment [8].

As for `N#C/C(=C\c1cn(Cc2ccccc2)c2ccccc12)C(=O)Nc1ncc(Cc2ccccc2Cl)s1`, the growth was -29.3% (active) in experiment [1]; 52.8% in experiment [2]; -15.1% (active) in experiment [3]; 2.61% (active) in experiment [4]; 23.8% in experiment [5]; 0.288% (active) in experiment [6]. Also, the growth is 58.4% in experiment [7] and 26.4% in experiment [8].
